Source: PubChem BioAssay
A selection follows.
aSyn 5UTR act: Activators via SNCA 5'UTR binding, MLPCN | activity score, % (tested at 7.5 µM), hits read low | AID 1814 | 300,000 tested, 7.1% active | alpha-synuclein 5'UTR reporter, activators screen; in the data active = activity score below about -60%
Each line names hits and unclear results; the compound was inactive in the other large screens.

CC(=O)c1cccc(Nc2nc(-c3cccc([N+](=O)[O-])c3)cs2)c1	aSyn 5UTR act -222
C/C(=N/OCC(=O)Nc1ccccc1)c1cccs1	aSyn 5UTR act -131
COC(=O)c1ccc(-c2ccc(F)cc2)nc1C	aSyn 5UTR act -192.1
N/C(=N\N=C\c1ccc(O)cc1)c1nonc1N	aSyn 5UTR act -181.7
CCN1C(=O)/C(=C2/C=Cc3ccccc3N2C)OC1=S	aSyn 5UTR act -200.4
COc1ccc(-c2nnc(N(C)C(=O)c3cccnc3)s2)cc1	aSyn 5UTR act -108
Cc1ccc(-n2nnnc2CNC(=O)c2ccc([N+](=O)[O-])o2)cc1C	aSyn 5UTR act -98
CCCOc1ccc(C(=O)NNC(=S)NC(=O)CC)cc1	none
O=C(N/N=C/C(Br)=C\c1ccccc1)c1ccc2nc[nH]c2c1	aSyn 5UTR act -90
CCCC(=O)Nc1nc2ccc(OCC)cc2s1	aSyn 5UTR act -105
COc1ccc(/C=C/c2nc3ccccc3n2C)cc1	none
CCOc1ccc(NC(=O)c2ccc(Br)o2)c([N+](=O)[O-])c1	aSyn 5UTR act -129
O=c1[nH]c(N/N=C\c2ccc3c(c2)OCO3)nc2ccccc12	aSyn 5UTR act -161
CC(C)c1ccc(NC(=O)C(=O)C2C(=O)Nc3ccccc32)cc1 (stereo not given)	aSyn 5UTR act -101.4
O=C(Nc1ccc2c(c1)OCCO2)C1CC(c2ccccc2Cl)=NO1 (stereo not given)	aSyn 5UTR act -124
CCC(=O)NC(/C=C/c1ccccc1)c1cc([N+](=O)[O-])c2cccnc2c1O (stereo not given)	aSyn 5UTR act -94.4
CCOc1ccc(N/C=C/C(=O)c2ccc(C)cc2)c([N+](=O)[O-])c1	aSyn 5UTR act -198
Cc1cc(CN(C)C(=O)c2cc(COc3ccc(F)cc3Cl)on2)n[nH]1	aSyn 5UTR act -75.1
CC1=NN(c2ccccc2)C(=O)/C1=C\c1cc(C)n(-c2ccccc2)c1C	aSyn 5UTR act -82
COc1ccc(NC(=O)c2ccccc2)c([N+](=O)[O-])c1	aSyn 5UTR act -144
CC1CCCC(NC(=O)c2ccc3c(c2)OCO3)C1C (stereo not given)	aSyn 5UTR act -65.2
Cc1cccc(C)c1NS(=O)(=O)c1ccc(-c2cnc(C3CC3)o2)cc1	none
Cc1ccc2nc(NC(=O)C3CCCN(S(=O)(=O)c4cnc[nH]4)C3)sc2c1 (stereo not given)	aSyn 5UTR act -127.9
O=C(CN1C(=O)c2ccccc2S1(=O)=O)c1ccccc1F	none
O=C(Nc1ccc(O)cc1)c1cc2ccccc2c(=O)s1	aSyn 5UTR act -114
CC(C)(C)C(=O)NC(=S)NNC(=O)c1ccc(-c2ccccc2)cc1	none
Cc1noc(C(=O)Nc2ccc(F)c(Cl)c2)c1Cl	aSyn 5UTR act -70
O=C(CN1C(=O)CCC1=O)Nc1nc(-c2nc3ccccc3s2)cs1	aSyn 5UTR act -114
Oc1ccc(Cl)cc1N=Nc1ccccc1	aSyn 5UTR act -70
O=C(COc1ccc(Br)cc1Cl)NC(=S)Nc1ccccn1	aSyn 5UTR act -100
C/C(=N\Nc1nc2ccccc2c(=O)n1O)c1ccco1	aSyn 5UTR act -119
CN(C)/C=C/C(=O)c1cnc(-c2ccccc2)s1	aSyn 5UTR act -116
C/C(=N\Nc1nc(-c2ccc(C)cc2C)cs1)c1cc2ccccc2oc1=O	aSyn 5UTR act -72
Cc1cccc(C(=O)Nc2nnc(SCC(=O)NC3CC3)s2)c1	aSyn 5UTR act -66
CCC(C(=O)O/N=C(\N)c1cccc(C)c1)c1ccccc1 (stereo not given)	aSyn 5UTR act -88
COc1cccc(NC(=O)C2Cc3ccccc3CN2C(=O)c2ccco2)c1 (stereo not given)	aSyn 5UTR act -94
O=C(Nc1ccc(C(=O)Oc2ccccc2)c(O)c1)c1ccco1	aSyn 5UTR act -118.7
O=[N+]([O-])c1cnc(Nc2ccc(Cl)cn2)c([N+](=O)[O-])c1	aSyn 5UTR act -129
COc1ccc(-c2csc(NC(=O)c3ccoc3C)n2)cc1	aSyn 5UTR act -124
Cc1onc(-c2c(F)cccc2Cl)c1C(=O)O/N=C(\N)c1ccc([N+](=O)[O-])o1	aSyn 5UTR act -80
O=C(Oc1ccc(/C=N/NC(=O)c2ccccn2)cc1)c1cccc(F)c1	aSyn 5UTR act -116
CC(Oc1ccc(Cl)cc1Cl)C(=O)Nc1cccc(O)c1 (stereo not given)	aSyn 5UTR act -62
O=c1ccc2ccc(OCc3ccccc3)cc2o1	aSyn 5UTR act -80.3
CN(Cc1cccnc1)C(=O)c1cc(COc2ccc3c(c2)CCCC3)on1	aSyn 5UTR act -127
Cc1ccc(-n2nc(C)c3c(C)cc(=O)[nH]c32)cc1	aSyn 5UTR act -69
CC(=O)c1cccc2c(O)c(C3=Nc4ccccc4C3=O)[nH]c12	aSyn 5UTR act -122
Clc1ccc(-c2cc3ccccc3[nH]2)cc1	aSyn 5UTR act -217.6
O=C(Nc1ccccc1)Nc1ccc(-n2ccc(C(F)(F)F)n2)cc1	aSyn 5UTR act -277
Cc1ccc(-n2nc3c(N4CCC(C(=O)NCCc5ccccc5C)CC4)nnc(C)c3c2C)cc1	none
O=C(Nc1cccc(Cl)c1)c1ccc2c(c1)OCCO2	aSyn 5UTR act -123
O=C(OCc1nc2ccccc2s1)c1ccco1	aSyn 5UTR act -97
CCOc1ccc2nc(SCc3cccc(C)c3)nc(C)c2c1	aSyn 5UTR act -129
O=C(NCc1ccccc1)c1cc(-c2ccco2)on1	aSyn 5UTR act -97
O=C(CSc1nnc(-c2cccc(F)c2)o1)N1CCOCC1	aSyn 5UTR act -75
CC(C)CN1C(=O)c2ccc(NC(=O)c3cccs3)cc2C1=O	aSyn 5UTR act -129
CCC(=O)Nc1cccc(NC(=O)c2ccc3c(c2)OCCO3)c1	aSyn 5UTR act -105
COc1ccc2c(c1)c1nnc(SC)nc1n2C	aSyn 5UTR act -68
